We go through 15 molecules from PubChem BioAssay (NCATS).

Molecules are shown by their SMILES. Results filed as inconclusive are left out. Active and inactive are the calls of the source. Calls follow the shape of the dose curve; as a rule, active = well fitted inhibition curve with a large enough effect; inconclusive = small, poorly fitted or top-dose-only effect; inactive = flat fitted curve, though single readings scatter.

Common to all, as to assay: qHTS profiling for inhibitors of Plasmodium falciparum proliferation (AID 504749); also: nearly all actives have a fitted effect of over 60% in size
Holding throughout (conditions): P. falciparum in erythrocytes, SYBR Green DNA, 72 h; series mostly up to 28.7 µM

The subject of one experiment is CP286. An outline of the steps: (§1)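 P. falciparum-infected erythrocytes (0.3% parasitemia, 2.5% hematocrit final) were exposed to compounds for 72 h at 37 C in 5% CO2, then lysed with SYBR Green buffer overnight at room temperature; parasite DNA fluorescence was normalized to artemisinin and DMSO controls.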
The test system of a further experiment is CP291. An outline of the steps: as §1
The subject of another experiment is CP297. In short, it runs like this:
as §1

The subject of another experiment is CP305. An outline of the steps: as §1
Another experiment deals with CP315. In short, it runs like this: as §1
The subject of another experiment is CP325. An outline of the steps:
as §1

The test system of another experiment is CP329. In short, it runs like this: as §1
Another experiment concerns CP335. In short, it runs like this: as §1
The test system of the next experiment is DFO2036. An outline of the steps:
as §1

The subject of the next experiment is DIV14. In short, it runs like this:
as §1
Potency is read from the fitted curve at half-maximal effect.

As for `COc1ccc2cc3[n+](cc2c1OC)CCc1cc2c(cc1-3)OCO2`, the Potency is 562 nM (active) in the experiment on CP286; 1510 nM (active) with CP291; 1350 nM (active) in the experiment with CP297; 757 nM (active) in the experiment on CP305; 1070 nM (active) in the experiment on CP315; 953 nM (active) in the experiment on CP325. Also, the Potency was 953 nM (active) with CP329, 953 nM (active) in the experiment with CP335, 891 nM (active) in the experiment on DFO2036 and 849 nM (active) with DIV14.
Regarding `Cc1ccnc2c1NC(=O)c1cccnc1N2C1CC1`, the Potency entry with CP286, with CP291, in the experiment on CP297, in the experiment with CP305, with CP315 and with CP325 was “inactive” throughout. The Potency entry in the experiment on CP329, with CP335, in the experiment on DFO2036 and in the experiment on DIV14 was “inactive” throughout.
Consider `Cc1noc(NS(=O)(=O)c2ccc(N)cc2)c1C`, for which the Potency entry in the experiment on CP286, in the experiment on CP291, with CP297, with CP305, in the experiment on CP325 and with CP329 was “inactive” in each case. In addition, the Potency entry with CP335, with DFO2036 and in the experiment with DIV14 was “inactive” each time.
Take `CN(CCOc1ccc(CC2SC(=O)NC2=O)cc1)c1ccccn1` (stereo not drawn): the Potency result in the experiment with CP286, in the experiment with CP291, in the experiment with CP297, in the experiment with CP305, in the experiment with CP315 and with CP325 was “inactive” in each case. Also, the Potency result in the experiment on CP329, in the experiment with CP335, in the experiment on DFO2036 and with DIV14 was “inactive” throughout.
Turning to `CC1=NN(c2ccccc2)C(=O)C1`, the Potency entry in the experiment on CP286, in the experiment on CP291, in the experiment with CP297, in the experiment on CP305, in the experiment with CP315 and with CP325 was “inactive” in each case. In addition, the Potency result in the experiment on CP329, in the experiment on CP335, in the experiment on DFO2036 and in the experiment on DIV14 was “inactive” throughout.
With `C[C@@H](NCCCc1cccc(C(F)(F)F)c1)c1cccc2ccccc12`, the Potency with CP286 was 11200 nM (active); in the experiment on CP291 it was 10700 nM (active); in the experiment on CP297 it was 13500 nM (active); in the experiment with CP305, 13500 nM (active); in the experiment with CP325, 15100 nM (active); with DFO2036, 11200 nM (active). The Potency in the experiment on DIV14 was 6010 nM (active).
Turning to `Nc1[nH]c(=O)ncc1F`, the Potency entry with CP286, with CP291, with CP297, in the experiment on CP305, with CP315 and in the experiment with CP325 was “inactive” throughout. In addition, the Potency entry with CP329, in the experiment with CP335, in the experiment on DFO2036 and in the experiment with DIV14 was “inactive” in each case.
Consider `CCOC(=O)c1ccc(OC(=O)CCCCCN=C(N)N)cc1`, for which the Potency result with CP286, in the experiment on CP291, in the experiment with CP297, in the experiment on CP305, in the experiment with CP315 and in the experiment with CP325 was “inactive” in each case. In addition, the Potency entry with CP329 and in the experiment on DFO2036 was “inactive” in each case.
As to `CC[C@H](NC(C)C)[C@H](O)c1ccc(O)c2[nH]c(=O)ccc12`, the Potency entry in the experiment on CP286, in the experiment on CP291, in the experiment on CP297, in the experiment on CP305, in the experiment with CP315 and in the experiment with CP325 was “inactive” each time. Also, the Potency entry in the experiment with CP329, in the experiment with CP335, in the experiment with DFO2036 and with DIV14 was “inactive” in each case.
As to `COc1cc(NS(=O)(=O)c2ccc(N)cc2)nc(OC)n1`, the Potency result in the experiment with CP286, in the experiment with CP291, with CP297, with CP305, in the experiment on CP315 and with CP325 was “inactive” in each case. For the same molecule, the Potency entry in the experiment with CP329, in the experiment with CP335, with DFO2036 and in the experiment with DIV14 was “inactive” throughout.
`COC(=O)Nc1nc2ccc(Sc3ccccc3)cc2[nH]1`: the Potency result with CP286, in the experiment with CP291, with CP297, with CP305, with CP315 and in the experiment on CP325 was “inactive” each time. Further, the Potency entry in the experiment with CP329, in the experiment on CP335, in the experiment on DFO2036 and in the experiment on DIV14 was “inactive” each time.
For the molecule `S=P(N1CC1)(N1CC1)N1CC1`, the Potency result with CP286, in the experiment with CP291, with CP297, in the experiment with CP305, with CP315 and in the experiment with CP325 was “inactive” each time. In addition, the Potency entry in the experiment with CP329, in the experiment with CP335, in the experiment with DFO2036 and in the experiment with DIV14 was “inactive” in each case.
Turning to `CN(C)CCc1c[nH]c2ccc(CS(=O)(=O)N3CCCC3)cc12`, the Potency entry in the experiment on CP286, with CP291, in the experiment on CP297, with CP305, in the experiment with CP315 and in the experiment with CP325 was “inactive” in each case. Also, the Potency entry with CP329, with DFO2036 and in the experiment on DIV14 was “inactive” throughout.
For the molecule `COc1cc(NCc2ccc3nc(N)nc(N)c3c2C)cc(OC)c1OC`, the Potency in the experiment on CP286 was 178 nM (active); in the experiment with CP291 it was 478 nM (active); with CP297, 426 nM (active); in the experiment on CP305, 601 nM (active); with CP315, 849 nM (active); in the experiment with CP325, 953 nM (active). For the same molecule, the Potency with CP329 was 379 nM (active); in the experiment with CP335, 151 nM (active); in the experiment with DFO2036 it was 355 nM (active); with DIV14, 169 nM (active).
Consider `COc1cnc(NS(=O)(=O)c2ccc(N)cc2)nc1`, for which the Potency result in the experiment with CP286, with CP291, in the experiment with CP297, with CP305, in the experiment with CP315 and in the experiment on CP325 was “inactive” in each case. Further, the Potency entry in the experiment with CP329, in the experiment on CP335, in the experiment with DFO2036 and in the experiment with DIV14 was “inactive” each time.
